Test results reported in PubChem BioAssay (NCATS).
Several values for one entry are separate records, joined by “and”; a condition that tells them apart may be missing. Identical values can stand only once. Inconclusive results are not listed. Where a structure was tested more than once in an assay, its records may differ in their call. Activity calls are given as the source filed them. Calls come from the whole dose curve; as a rule, active = well fitted curve in the direction sought with a large enough effect; inconclusive = small, poorly fitted or top-dose-only effect, or another doubt; inactive = no such curve, though single readings can be large; an effect the other way counts as inactive or inconclusive.

assay: Primary qHTS for inhibitors of nuclear receptor binding SET domain protein 2 (NSD2) in an isogenic RCH-ACV NSD2 p.E1099K mutant (9B) (AID 1645876); details: RCH-ACV NSD2 E1099K (9B) viability, CellTiter-Glo, 72 h; series mostly up to 44.9 µM
Note: nearly all actives have a fitted effect of over 70% in size.
Potency is the fitted concentration of half-maximal effect.

Row | Compound | Potency
1 | CC(C)C[C@H](NC(=O)c1cc2ccccc2s1)C(=O)N1CCN(C(=O)[C@H](CO)NS(=O)(=O)c2ccc(Cl)cc2Cl)CC1 | 23.5 µM (active)
2 | CO[C@@H]1C(N(C)C(=O)c2ccccc2)C[C@H]2O[C@]1(C)n1c3ccccc3c3c4c(c5c6ccccc6n2c5c31)C(=O)NC4=O (stereo not given in full) | 1.66 µM (active)
3 | CC[C@H](C=C[C@@H](C)[C@H]1CC[C@H]2[C@@H]3CC=C4C[C@@H](O)CC[C@]4(C)[C@@H]3CC[C@]12C)C(C)C | inactive
4 | COc1c(C)cnc(Cn2cnc3c(Cl)nc(N)nc32)c1C | 0.235 µM (active)
5 | O=[N+]([O-])c1ccc(Nc2ccccc2-c2ccccc2)c2nonc12 | 20.9 µM (active)
6 | CCOC(=O)[C@@H](N)CCC(=O)N[C@@H](CSCc1ccccc1)C(=O)N[C@@H](C(=O)OCC)c1ccccc1 | 20.9 µM (active)
7 | CN1C(=O)C(Cc2c[nH]c3ccccc23)NC1=S (stereo not given) | inactive
8 | COc1nc(C)cnc1NS(=O)(=O)c1cccnc1-c1ccc(-c2nnco2)cc1 | inactive
9 | CN1c2ccccc2C(=O)N2CCc3c([nH]c4ccccc34)C21 (stereo not given) | 2.09 µM (active)
10 | O=C1CCCC(=O)C1C(=O)c1ccc(C(F)(F)F)cc1[N+](=O)[O-] | inactive
11 | CC(NCCc1ccc(O)cc1)C(O)c1ccc(O)cc1 (stereo not given) | inactive
12 | CN[C@@H]1CN(c2ccc3c(=O)c(C(=O)O)cn(-c4nccs4)c3n2)C[C@@H]1OC | 0.102 µM (active)
13 | OC1CCC(Nc2ncc3nc(Nc4c(F)cc(F)cc4F)n([C@@H]4CCOC4)c3n2)CC1 (stereo not given in full) | inactive
14 | COC(=O)Nc1ccc(-c2nc(N3CCOCC3)c3cnn(C4CCN(C(=O)OC)CC4)c3n2)cc1 | 1.05 µM (active)
15 | CN1CC(=O)NC1=NC(=O)Nc1cccc(Cl)c1 | inactive
16 | O=C(NCCCCN1CCOCC1)c1cc2ccccc2o1 | inactive
17 | NC1(C(=O)N[C@@H](CCO)c2ccc(Cl)cc2)CCN(c2ncnc3[nH]ccc23)CC1 | 0.817 µM (active)
18 | O=C1CN2Cc3c(ccc(Cl)c3Cl)N=C2N1 | inactive

Row | Compound | Potency
19 | NC(=O)c1ccc(N(C(N)=O)c2c(F)cccc2F)nc1-c1ccc(F)cc1F | inactive
20 | N#CC1(c2cccc(C(=O)Nc3cc(Oc4ccc5nc(NC(=O)C6CC6)sc5n4)ccc3F)c2Cl)CC1 | 1.83 µM (active) and inactive
21 | Cc1cc2c(cc1C1(c3ccc(C(=O)O)cn3)CC1)C(C)(C)CCC2(C)C | inactive
22 | Cc1ccc(NC(=O)c2ccc(CN3CCN(C)CC3)cc2)cc1Nc1nc(-c2cccnc2)cs1 | 14.6 µM (active) and 14.8 µM (active)
23 | CC1=C[C@@H]2[C@@H]([C@@H](O)C[C@@]3(C)[C@H]2C[C@@H](C)[C@]3(O)C(=O)CO)[C@@]2(C)Cc3cnn(-c4ccccc4)c3C=C12 | 3.32 µM (active)
24 | COc1ccc(Cn2ccc3ccc(C(=O)NO)cc32)cc1 | 9.16 µM (active) and 13.2 µM (active)
25 | Cc1ccc(S(=O)(=O)Nc2nc3ccccc3nc2Nc2ccc3nsnc3c2)cc1 | inactive
26 | N#Cc1ccc(Oc2ccc3c(c2)COB3O)cc1 | 5.9 µM (active)
27 | CCN(CC)CCCCNc1nc2cc(Cl)c(Cl)cc2nc1-c1ccc(-c2cccs2)s1 | 7.42 µM (active)
28 | CC1CNc2c(cccc2S(=O)(=O)N[C@@H](CCCN=C(N)N)C(=O)N2CC[C@@H](C)C[C@@H]2C(=O)O)C1 (stereo not given in full) | inactive
29 | Cc1ccc2c(=O)c3cccc(CC(=O)O)c3oc2c1C | inactive
30 | NC(=O)c1noc([C@H](CCCC2CCCCC2)CC(=O)NO)n1 | 1.86 µM (active)
31 | CCOC(=O)c1c(CSc2ccccc2)n(C)c2cc(Br)c(O)c(CN(C)C)c12 | 18.6 µM (active)
32 | COc1cc2ncn(-c3cc(OCc4ccccc4S(C)(=O)=O)c(C#N)s3)c2cc1OC | inactive
33 | O=C(O)Cc1cccc(OCCCN(Cc2cccc(C(F)(F)F)c2Cl)CC(c2ccccc2)c2ccccc2)c1 | inactive
34 | COC(=O)[C@H](c1ccccc1Cl)N1CCc2sccc2C1 | inactive
35 | O=C1C(c2c(O)[nH]c3ccccc23)=Nc2ccccc21 | 8.93 µM (active) and inactive

assay: Primary qHTS for inhibitors of nuclear receptor binding SET domain protein 2 (NSD2) in an RCH-ACV wild type WT cells (2C) (AID 1645877); details: RCH-ACV (leukaemia line) NSD2 WT (2C) viability, CellTiter-Glo, 72 h; series mostly up to 44.9 µM

Row | Compound | Potency
36 | CC(C)C[C@H](NC(=O)c1cc2ccccc2s1)C(=O)N1CCN(C(=O)[C@H](CO)NS(=O)(=O)c2ccc(Cl)cc2Cl)CC1 | 20.9 µM (active)
37 | CO[C@@H]1C(N(C)C(=O)c2ccccc2)C[C@H]2O[C@]1(C)n1c3ccccc3c3c4c(c5c6ccccc6n2c5c31)C(=O)NC4=O (stereo not given in full) | 1.32 µM (active)
38 | CC[C@H](C=C[C@@H](C)[C@H]1CC[C@H]2[C@@H]3CC=C4C[C@@H](O)CC[C@]4(C)[C@@H]3CC[C@]12C)C(C)C | inactive
39 | COc1c(C)cnc(Cn2cnc3c(Cl)nc(N)nc32)c1C | 0.263 µM (active)
40 | O=[N+]([O-])c1ccc(Nc2ccccc2-c2ccccc2)c2nonc12 | 20.9 µM (active)
41 | CCOC(=O)[C@@H](N)CCC(=O)N[C@@H](CSCc1ccccc1)C(=O)N[C@@H](C(=O)OCC)c1ccccc1 | 16.6 µM (active)
42 | CN1C(=O)C(Cc2c[nH]c3ccccc23)NC1=S (stereo not given) | inactive
43 | COc1nc(C)cnc1NS(=O)(=O)c1cccnc1-c1ccc(-c2nnco2)cc1 | inactive
44 | CN1c2ccccc2C(=O)N2CCc3c([nH]c4ccccc34)C21 (stereo not given) | 1.32 µM (active)
45 | O=C1CCCC(=O)C1C(=O)c1ccc(C(F)(F)F)cc1[N+](=O)[O-] | inactive
46 | CC(NCCc1ccc(O)cc1)C(O)c1ccc(O)cc1 (stereo not given) | inactive
47 | CN[C@@H]1CN(c2ccc3c(=O)c(C(=O)O)cn(-c4nccs4)c3n2)C[C@@H]1OC | 0.0645 µM (active)
48 | OC1CCC(Nc2ncc3nc(Nc4c(F)cc(F)cc4F)n([C@@H]4CCOC4)c3n2)CC1 (stereo not given in full) | inactive
49 | COC(=O)Nc1ccc(-c2nc(N3CCOCC3)c3cnn(C4CCN(C(=O)OC)CC4)c3n2)cc1 | 0.742 µM (active)
50 | CN1CC(=O)NC1=NC(=O)Nc1cccc(Cl)c1 | inactive
51 | O=C(NCCCCN1CCOCC1)c1cc2ccccc2o1 | inactive
52 | NC1(C(=O)N[C@@H](CCO)c2ccc(Cl)cc2)CCN(c2ncnc3[nH]ccc23)CC1 | 2.35 µM (active)
53 | O=C1CN2Cc3c(ccc(Cl)c3Cl)N=C2N1 | inactive

Row | Compound | Potency
54 | NC(=O)c1ccc(N(C(N)=O)c2c(F)cccc2F)nc1-c1ccc(F)cc1F | inactive
55 | N#CC1(c2cccc(C(=O)Nc3cc(Oc4ccc5nc(NC(=O)C6CC6)sc5n4)ccc3F)c2Cl)CC1 | 3.65 µM (active) and inactive
56 | Cc1cc2c(cc1C1(c3ccc(C(=O)O)cn3)CC1)C(C)(C)CCC2(C)C | inactive
57 | Cc1ccc(NC(=O)c2ccc(CN3CCN(C)CC3)cc2)cc1Nc1nc(-c2cccnc2)cs1 | 18.4 µM (active) and 14.8 µM (active)
58 | CC1=C[C@@H]2[C@@H]([C@@H](O)C[C@@]3(C)[C@H]2C[C@@H](C)[C@]3(O)C(=O)CO)[C@@]2(C)Cc3cnn(-c4ccccc4)c3C=C12 | 0.0026 µM (active)
59 | COc1ccc(Cn2ccc3ccc(C(=O)NO)cc32)cc1 | 16.3 µM (active) and 8.33 µM (active)
60 | Cc1ccc(S(=O)(=O)Nc2nc3ccccc3nc2Nc2ccc3nsnc3c2)cc1 | 14.6 µM (active) and inactive
61 | N#Cc1ccc(Oc2ccc3c(c2)COB3O)cc1 | 6.61 µM (active)
62 | CCN(CC)CCCCNc1nc2cc(Cl)c(Cl)cc2nc1-c1ccc(-c2cccs2)s1 | 7.42 µM (active)
63 | CC1CNc2c(cccc2S(=O)(=O)N[C@@H](CCCN=C(N)N)C(=O)N2CC[C@@H](C)C[C@@H]2C(=O)O)C1 (stereo not given in full) | inactive
64 | Cc1ccc2c(=O)c3cccc(CC(=O)O)c3oc2c1C | inactive
65 | NC(=O)c1noc([C@H](CCCC2CCCCC2)CC(=O)NO)n1 | 1.66 µM (active)
66 | CCOC(=O)c1c(CSc2ccccc2)n(C)c2cc(Br)c(O)c(CN(C)C)c12 | 20.9 µM (active)
67 | COc1cc2ncn(-c3cc(OCc4ccccc4S(C)(=O)=O)c(C#N)s3)c2cc1OC | inactive
68 | O=C(O)Cc1cccc(OCCCN(Cc2cccc(C(F)(F)F)c2Cl)CC(c2ccccc2)c2ccccc2)c1 | inactive
69 | COC(=O)[C@H](c1ccccc1Cl)N1CCc2sccc2C1 | inactive
70 | O=C1C(c2c(O)[nH]c3ccccc23)=Nc2ccccc21 | 2.24 µM (active) and inactive
